Bioassay records: PubChem BioAssay, National Center for Advancing Translational Sciences (NCATS)
Hits are enriched below; roughly 7% of the tested compounds scored in any of these assays.
D3 antag – qHTS of D3 Dopamine Receptor Antagonist: qHTS | max response, negative = inhibition, % | 2.5% of 360,000 active | D3R cells, DiscoveRx beta-arrestin luminescence, antagonist mode; active compounds read low | D(3) dopamine receptor (Homo sapiens), P35462; in the data active = max response below about -50%; inconclusive = no clear call, values can overlap the other calls; also: % is scaled to controls: 0 for no effect and ±100 for the full control effect
Target sequence (P35462 whole entry, looked up): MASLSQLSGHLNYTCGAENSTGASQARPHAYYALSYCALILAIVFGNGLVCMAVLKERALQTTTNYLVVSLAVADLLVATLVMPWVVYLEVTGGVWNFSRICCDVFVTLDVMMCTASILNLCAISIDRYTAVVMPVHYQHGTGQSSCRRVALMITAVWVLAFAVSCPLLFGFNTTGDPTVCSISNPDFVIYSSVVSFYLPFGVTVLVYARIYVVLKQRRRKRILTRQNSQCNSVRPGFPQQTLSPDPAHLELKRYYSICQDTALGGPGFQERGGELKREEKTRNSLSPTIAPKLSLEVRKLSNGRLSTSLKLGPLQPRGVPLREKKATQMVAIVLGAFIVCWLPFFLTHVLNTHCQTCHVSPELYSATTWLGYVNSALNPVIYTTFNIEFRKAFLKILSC
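Cells plated overnight at 1500 cells/well, then exposed to library compounds with dopamine controls for 90 minutes at 37 degrees C. DiscoveRx reagent added for 30–60 minutes at room temperature; luminescence read, quantitative HTS format.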
IL-1B inflam inh – qHTS for Inhibitors of Inflammasome Signaling: IL-1-beta AlphaLISA Primary Screen; THP-1 LPS/ATP IL-1B secretion, AlphaLISA, 16 h; active compounds read low; AID 743279, 2014; 4.7% of 360,000 active; activity change, % at 57.5 µM; in the data active = activity change below about -50%; inconclusive = mostly about -30% to -49%; also: % is scaled to controls: 0 for no effect and ±100 for the full control effect
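THP-1 cells pretreated 1 hr with compounds (up to 57.5 uM final), then stimulated with LPS (250 ng/mL final) plus ATP (1.25 mM final); secreted IL-1B measured by AlphaLISA after 16 hr, decreased signal indicating inhibition.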
a7 integrin act – qHTS for Activators of Integrin-Mediated Alleviation for Muscular Dystrophy | alpha7betagal myoblasts, beta-gal FDG fluorescence, 48 h | Potency, µM (series often up to 38.3 µM), for inactives: at the highest dose activation, hits mostly activators | 0.064% of 350,000 active;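 also: potency is read from the fitted curve at half-maximal effect; 100% = response of the positive control SU9516; nearly all actives have a fitted effect of over 60% in size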
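Alpha7betagal+/- myoblasts (passage 13) were plated 16-24 hr, then exposed to compounds (1:260 dilution of DMSO stock) for 48 hours at 37C. After MPER lysis, β-galactosidase reporter activity was read as FDG fluorescence (ex 480/em 540) after 30 minutes.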
ATXN viability – Viability Counterscreen for Primary qHTS for Inhibitors of ATXN expression; 0.49% of 400,000 active; Potency, µM (top dose mostly 56.7 µM), most hits filed as cytotoxic; S2 cells (HEK-293 line with an ATXN2-luciferase reporter) viability, CellTiter-Fluor protease fluorescence, 24 h; AID 651635, 2014; also: potency is read from the fitted curve at half-maximal effect; nearly all actives have a fitted effect of over 40% in size
D3 ag – qHTS of D3 Dopamine Receptor Agonist: qHTS | D3R DiscoveRx beta-arrestin cells, luminescence, 90 min | max activation, % | 0.58% of 410,000 active; in the data active = max activation above about 30%; also: 0% is about no effect
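Agonist mode: compounds and dopamine controls were applied to plated cells for 90 min at 37 degrees C after an overnight attachment at 1500 cells/well. Luminescent read-out followed 30 - 60 minutes at room temperature with DiscoveRx detection reagent.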
ATXN2 expr inh – Primary qHTS for Inhibitors of ATXN expression | HEK-293 ATXN2-luciferase reporter, luminescence, 24 h | Potency, µM (titrated, usually from 57 µM), for inactives: at the highest dose activity change, negative = inhibition, most hits filed as inhibitors | 0.72% of 360,000 active; also: potency is read from the fitted curve at half-maximal effect; % is scaled to controls: 0 for no effect and ±100 for the full control effect; nearly all actives have a fitted effect of over 55% in size
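qHTS (up to 57 uM final) was run with 24 h compound exposure of reporter cells at 37 °C. Each well was multiplexed: SteadyGlo luminescence measured ATXN2-luciferase expression after a fluorogenic Gly-Phe-AFC viability readout (25 uM final).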
* marks the source's active call; other numbers are inactive results; i = inactive; ? = inconclusive; . = no result shown; [ ] = remark or other dose. Unless noted, calls follow the shape of the dose curve; as a rule, active = well fitted curve in the direction sought with a large enough effect; inconclusive = small, poorly fitted or top-dose-only effect, or another doubt; inactive = no such curve, though single readings can be large; an effect the other way counts as inactive or inconclusive.

SMILES	D3 antag	IL-1B inflam inh	a7 integrin act	ATXN viability	D3 ag	ATXN2 expr inh
COC(=O)c1cc(OC)c(OC)cc1NC(=O)Cn1nnc(-c2ccccc2Cl)n1	6	9	-9%	i	52*	-13%
CC1(C(=O)Nc2cccc3cccnc23)CCN1Cc1csc2ccccc12 (stereo not given)	0	0	.	20µM*	-13	0%
CN(C(=O)c1cnc(N2CCN(c3ncccn3)CC2)c2ccccc12)c1ccc(Cl)cc1	-6	-84*	24%	i	-5	?
C=CCNc1ncnc2c1ncn2[C@H]1CN(Cc2cccs2)C[C@@H](CO)O1	-9	?	.	i	-8	9%
C#CCN(C[C@@H]1[C@@H](OC(=O)NCc2ccco2)[C@@H](OC(=O)NCc2ccco2)Cn2c(=O)ccc(=O)n21)S(=O)(=O)c1ccc(C)cc1	-3	-109*	-56%	25µM*	5	14µM*
COc1cccc(CN(C)C(=O)CNC(=O)c2sc3ccccc3c2Cl)c1OC	0	-51*	-14%	i	1	-13%
Cc1cc(F)ccc1S(=O)(=O)Nc1ccccc1C(=O)Nc1ncn[nH]1	0	15	40%	i	-6	2%
CC1S/C(=C(\C#N)C(=O)NCc2ccco2)N(Cc2ccco2)C1=O (stereo not given)	?	26	-22%	i	2	7%
COc1cc2c(cc1OC)CN(CC(=O)Nc1ccc(Cl)cc1Cl)CC2	?	12	2%	i	-6	-35%
Cc1sc(NC(=O)c2ccc(Cl)s2)c(C(N)=O)c1C	20	-16	19%[7.66 µM]	i	8	128%
Cc1cc(-c2ccc(C)c(S(=O)(=O)NCC3CCN(Cc4ccc(F)cc4)CC3)c2)on1	-17	-88*	-53%	?	-12	?
O=C(NCCCn1ccnc1)/C(=C\c1ccc(Br)cc1)NC(=O)c1ccccc1	13	?	-12%	i	-5	-11%
Cc1[nH]c2ccccc2c1/C=N/Nc1nc2ccccc2[nH]1	-24	-105*	?	?	4	?
CC1CN(CCOCCSc2ccccc2)CC(C)O1 (stereo not given)	-67*	8	5%	i	-4	.
CC1CC(C)CN(C(=O)CSc2nc(Cc3cccs3)nc3ccccc23)C1 (stereo not given)	11	-61*	14%	i	27	31%
COc1cccc(NC(=O)N(CCCN2CCOCC2)C(C)c2cc3ccccc3o2)c1 (stereo not given)	-70*	-4	0%	i	-52	-11%
OCCCNc1cc(-c2ccnc(Nc3cccc(Cl)c3)n2)ccn1	8	-108*	-40%	?	19	0.16µM*
Nc1cc(OC(=O)c2c(F)cccc2Cl)nn1S(=O)(=O)c1ccccc1	-13	-94*	-16%	i	-6	-8%
CCN(CC)c1ccc(/C=C/C(=O)c2ccc(Br)cc2)cc1	-14	-65*	20%	?	-8	7%
CCS(=O)(=O)Nc1ccc2[nH]c(O)c(C(=Nc3ccc(CN4CCCCC4)cc3)c3ccccc3)c2c1	.	.	.	.	.	7.7µM*
CC(=O)C1=C(C)NC2=C(C(=O)c3ccccc32)C1c1ccccc1 (stereo not given)	-52*	-21	23%	i	-8	-13%
O=C(c1cccc([N+](=O)[O-])c1)N1CCN(Cc2ccc3c(c2)OCO3)CC1	2	3	12%	i	0	-28%
O=C(CCl)N(C/C=C/c1ccccc1)c1ccc2c(c1)OCCO2	-10	-115*	-58%	1.3µM*	0	1.3µM*
CCN=C(NCC)SC1CC(=O)N(CCc2ccccc2)C1=O (stereo not given)	-9	.	20%	i	1	-32%
Cc1ccc2nc(-c3ccccc3)c(Cc3ccccc3C(F)(F)F)n2c1	-54*	-13	.	?	-18	?
SMILES	D3 antag	IL-1B inflam inh	a7 integrin act	ATXN viability	D3 ag	ATXN2 expr inh
CSc1ccc(CN2CCCC(CO)(Cc3ccccc3)C2)cc1 (stereo not given)	-67*	-3	-15%	?	-4	.
O=C(NCC1CCCC(CNC(=O)Nc2ccc(Cl)cn2)C1)Nc1ccc(Cl)cn1 (stereo not given)	6	-83*	-62%	?	6	?
OCCCn1c(C2CCCN2c2nc(-c3ccc(F)cc3)cs2)nc2cc(C(F)(F)F)ccc21 (stereo not given)	11	-57*	-24%	?	-11	?
COc1ccc(NC(=O)CCS(=O)(=O)c2nc(-c3ccc4c(c3)OCO4)cc(C(F)(F)F)n2)cc1	.	.	.	.	-30	.
COc1ccccc1N1CCN(CC(O)COc2ccc(Cl)c(C)c2)CC1 (stereo not given)	.	.	.	i	-23	-17%
Cc1nnc2n1N=CC=C(C(C)(C)C)S2	-18	-26	-39%	i	0	7%
Cc1ccc(Nc2cc(C)c3c(O)cccc3n2)cc1C	-23	-9	?	?	-5	-31%
Cc1cc2cc(C=C(C#N)C#N)c(Cl)nc2cc1C	-13	-100*	-17%	?	13	-38%
Cc1ccc(CCSc2ccc(C(C)C)cc2)cn1	22	-59*	8%	i	-1	-5%
COc1cc(/C=C2\SC(=O)N(CC(=O)Nc3cccc(C)c3)C2=O)cc([N+](=O)[O-])c1O	39	-26	-10%	?	38*	-32%
CCOC(=O)c1ccc(NC(=O)COc2ccc(CNCCO)cc2OCC)cc1	9	-102*	-54%	i	-1	-13%
CC(C)NC(=O)C1(C)CSCC(=O)N1C1CCN(Cc2ccccc2)CC1 (stereo not given)	-64*	-17	.	.	-21	.
O=S(=O)(c1cc(F)ccc1F)N1CCN(C2CCCCC2)CC1	-10	12	32%	i	-5	-4%
O=C(c1cc(COc2cccc(C(F)(F)F)c2)on1)N1CCC(c2ccncc2)CC1	8	?	-39%	?	18	14µM*
CC1(c2ccc3noc(-c4ccccc4)c3c2)OCCO1	9	?	-28%	i	2	0%
CCOC(=O)C1CCCN(C2=NC(=O)/C(=C/c3ccc(N(C)C)cc3)S2)C1 (stereo not given)	-16	-83*	-35%	i	0	18%
CC12CCC(=O)N1C(C(=O)NNC(=O)c1cccc(Cl)c1)CS2 (stereo not given)	35	-4	-10%	i	2	-6%
